Measurements: PubChem BioAssay (NCI)
Compounds without any hit were thinned out: in the full panel of roughly 79,000, 15% have a hit. Unmarked numbers belong to inactive results. Active and inactive are the calls of the source. Cut-off read from the data, not from the text of the source: active = growth inhibition above about 70%; inactive = the rest.

Experiment: NCI Yeast Anticancer Drug Screen. Data for the rad50 strain (AID 155);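 note: 0% = growth of vehicle-only cultures of the same strain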
Conditions: S. cerevisiae rad50 strain growth inhibition; at 33.0 µM; active compounds read high
How it was run: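 Readout: growth inhibition relative to vehicle-treated cultures. Compound exposure was carried out in a genetically defined yeast strain deficient in DNA damage repair.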
For O=C1/C(=C/c2ccccc2)CCCC1CN1CCCCC1 (centres undefined), the growth inhibition was 61%.
C#CCN(Cc1ccc2nc(N)[nH]c(=O)c2c1)c1ccc(C(=O)NC(CCC(=O)O)C(=O)O)cc1 (centres undefined) gave a growth inhibition of 69%.
CCOC1(c2cccc([N+](=O)[O-])c2)c2ccccc2Oc2ccccc21 showed a growth inhibition of 7%.
O=C(O)CNC(=S)Nc1ccccc1 gave a growth inhibition of 53%.
In the case of N/C(=N/N=C/c1cc(Br)cc(Br)c1O)NO, the growth inhibition is reported as 90% (active).
C[Si](C)(C)/C=C/CCNC(C#N)c1ccccc1 (centres undefined) gave a growth inhibition of 10%.
With CCCCCCCCCCCCCCCCOP(=O)(O)OCC(N)C(=O)O (centres undefined) the growth inhibition was 97% (active).
CC1=C(C(=O)NCc2ccccc2)C(c2ccccc2)C(C(=O)NCc2ccccc2)=C(C)N1 showed a growth inhibition of 36%.
For O=[N+]([O-])c1cc(S(=O)(=O)Nc2ccccc2)ccc1Nc1ccccc1, the growth inhibition was 89% (active).
In the case of COc1cc2ccnc(-c3c4ccccc4c(N)c4c(OC)c(OC)ccc34)c2cc1OC, the growth inhibition is reported as 90% (active).
For CCOC(=O)C(Br)C(Br)c1ccccc1Cl (centres undefined), the growth inhibition was 99% (active).
Work on CCOC(=O)C1=C(C)NC(C)=C(C(=O)OCCNC(=O)c2ccc(N=[N+]=[N-])cc2)C1c1ccccc1C(F)(F)F (centres undefined) yielded a growth inhibition of 39%.
Molecule Cc1cc(C)c(NC(=S)NC(=O)c2ccccc2)cc1C has a growth inhibition of -39%.
For CNCCCNc1c2ccccc2nc2cccc([N+](=O)[O-])c12, the growth inhibition was 93% (active).
For COc1c(O)c(C=O)c(Br)c(C=O)c1O, the growth inhibition was 47%.
Molecule Cc1c(C)c(C)c(CSC(=N)N)c(C)c1C has a growth inhibition of 51%.
In the case of O=C(CSC(=S)N1CCCCC1)Nc1nc2c(s1)CCCC2, the growth inhibition is reported as 26%.
Molecule CNC(=O)OCc1c(COC(=O)NC)c(-c2ccc(Cl)cc2)n2c1CCC2 has a growth inhibition of -30%.
Molecule CC(=O)OC1CC2C(C)(C)C(=O)C=C[C@]2(C)C2CCC3(C)C(=CCC3[C@H](CO)C[C@H](O)C(=O)C(C)(C)O)[C@]12C (some centres undefined) has a growth inhibition of 6%.
In the case of CCCCCCOC(=O)NCCOC(=O)Nc1ccccc1, the growth inhibition is reported as 8%.
C[C](C)(C)[Ge]([O][Ge]([c]1ccccc1)[c]1ccccc1)([O][Ge]([c]1ccccc1)[c]1ccccc1)[C](C)(C)C gave a growth inhibition of 63%.
In the case of CCc1c(Cl)c(C)cc(O)c1Cl, the growth inhibition is reported as 23%.
For Cc1nc(Nc2ccccc2[N+](=O)[O-])sc1C(=O)CC(=O)C(=O)Nc1c(C(C)C)cccc1C(C)C, the growth inhibition was 2%.
In the case of O=[N+]([O-])c1cccc2nc3ccccc3c(NCCCn3ccnc3[N+](=O)[O-])c12, the growth inhibition is reported as 94% (active).
CCCCCCC(O)CNCc1ccnc2ccc(OC)cc12 (centres undefined) gave a growth inhibition of 31%.
With Cc1c2cccc(Sc3ccccc3)c2c2c3c(cccc13)[S+](c1ccccc1)C2 (centres undefined) the growth inhibition was 94% (active).
For C=C1CCC(O)C/C1=C/C=C1\CCCC2(C)C1CCC2C(C)CCCC(C)C (centres undefined), the growth inhibition was 0%.
NC1=NNC2(C(N)=N1)c1ccccc1-c1ccccc12 showed a growth inhibition of 32%.
In the case of COc1cc2cc3c4cc(OC)c(OC)cc4cc[n+]3c(C)c2cc1OC, the growth inhibition is reported as 10%.
For COC(=O)NC1C(C)OC(OC2C/C=C(/C)C3C=CC4C(OC5CC(OC6CC(O)C(OC7CC(O)C(OC)C(C)O7)C(C)O6)C(O)C(C)O5)C(C)CC(C)C4C3(C)/C(O)=C3\C(=O)OC4(CC(C)C(CO)=CC4/C=C\2C)C3=O)CC1(C)[N+](=O)[O-] (centres undefined), the growth inhibition was 21%.
O=C1CSC(c2cccc(Cl)c2)N1c1ccc(-c2ccc(-n3c(-c4ccccc4)nc4ccccc4c3=O)cc2)cc1 (centres undefined) showed a growth inhibition of 15%.
CCOC(=O)C(C(=O)OCC)=P(c1ccccc1)(c1ccccc1)c1ccccc1 gave a growth inhibition of -3%.
In the case of COc1ccc(N=CN(C)C)c(C)c1, the growth inhibition is reported as 86% (active).
Work on Cc1cc(S(=O)(=O)Nc2nnc3cnc4ccccc4n23)c(S)cc1Cl yielded a growth inhibition of 12%.
In the case of O=C(Oc1ccc2c(c1)CN(Cc1ccccc1)CO2)c1ccccc1, the growth inhibition is reported as 4%.
In the case of CN(C)[C@@H]1C(=O)C(C(N)=O)=C(O)[C@@]2(O)C(=O)C3=C(O)c4c(O)cccc4C[C@H]3C[C@@H]12, the growth inhibition is reported as 95% (active).
In the case of O=[N+]([O-])c1ccc2c(c1)/C(=N/N=C1c3ccccc3Cc3ccccc31)c1cc([N+](=O)[O-])cc([N+](=O)[O-])c1-2, the growth inhibition is reported as 98% (active).
Work on Cc1nc2c(Br)cc(Br)cc2c(=O)n1-c1ccccc1NC1OCC(O)C(O)C1O (centres undefined) yielded a growth inhibition of 63%.
For Cc1cc(N(CCOS(C)(=O)=O)CCOS(C)(=O)=O)ccc1C=Nc1ccc(-c2nc(Cc3ccccc3)sc2C)cc1, the growth inhibition was 93% (active).
